Only some compounds are listed: those with a hit (about 1.7% of all), similar ones and a draw of the others.
GLP-1R inv ag – qHTS of GLP-1 Receptor Inverse Agonists (Inhibition Mode); 1.6% of 410,000 active; Glucagon-like peptide 1 receptor (Homo sapiens), P43220; HEK293 GLP-1R CRE-luciferase, luminescence, 24 h; GLP-1R form is constitutively active; Potency, µM (series often up to 38.3 µM), actives largely listed as inhibitors; AID 624417, 2012; further: nearly all actives have a fitted effect of over 55% in size
Target sequence (P43220 whole entry, looked up): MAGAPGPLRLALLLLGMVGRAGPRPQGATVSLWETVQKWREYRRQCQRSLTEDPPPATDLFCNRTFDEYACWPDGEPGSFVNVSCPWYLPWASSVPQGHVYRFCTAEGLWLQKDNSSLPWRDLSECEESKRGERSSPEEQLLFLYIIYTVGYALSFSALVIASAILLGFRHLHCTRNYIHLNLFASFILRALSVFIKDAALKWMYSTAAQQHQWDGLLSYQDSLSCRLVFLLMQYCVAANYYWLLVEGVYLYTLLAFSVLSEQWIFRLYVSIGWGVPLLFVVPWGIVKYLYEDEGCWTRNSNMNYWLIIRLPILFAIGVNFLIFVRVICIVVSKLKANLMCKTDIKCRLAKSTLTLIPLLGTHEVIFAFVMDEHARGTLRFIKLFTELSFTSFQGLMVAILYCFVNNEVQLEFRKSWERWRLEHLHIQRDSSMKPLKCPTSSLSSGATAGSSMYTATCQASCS
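qHTS in 1536-well format: reporter HEK293 cells expressing constitutive GLP-1R activity in DMEM + 10% Nu serum, 24 hr with compounds at 37 deg C, luminescence read after 12 min with detection reagent.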
HEK293 tox – qHTS of GLP-1 Receptor Inverse Agonists: Cytotox Screen; 0.13% of 410,000 active; AID 624418, 2012; HEK293 cAMP-luciferase reporter cells, luminescence, 24 h; Potency, µM (top dose mostly 38.3 µM), most hits filed as inhibitors;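 further: loss of luciferase light is scored as toxicity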
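MLSMR compounds, 24 hr on cells at 37 deg C/5% CO2; luminescence after luciferase reagent (12 min RT). Inhibition counted as the undesired cytotoxic outcome.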
PTHR1 agonist – qHTS for PTHR1 Agonists: Primary Screen | Potency, µM (titrated, usually from 115 µM), hits mostly activators | HEK293 GP2 PTHR1 cells, GloSensor cAMP luminescence, 1 h | AID 743266, 2014 | 0.075% of 410,000 active | Parathyroid hormone/parathyroid hormone-related peptide receptor (Homo sapiens), Q03431; further: nearly all actives have a fitted effect of over 55% in size
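HEK-293-derived GP2 cells expressing PTHR1 and a GloSensor cAMP reporter, 3,000/well, plated overnight, given luciferin plus IBMX (each 0.5 mM as added) for 1 h at 37 °C, then compound for 1 h at 37 °C. Luminescence was read after 15 min at room temperature.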
GLP-1R agonist – qHTS of GLP-1 Receptor Agonists; Glucagon-like peptide 1 receptor (Homo sapiens), P43220; 0.007% of 380,000 active; HEK293 GLP-1R CRE-luciferase, luminescence, 4-6 h; cells express a hypersensitive GLP-1R form; AID 624172, 2012; Potency, µM (titrated, usually from 45.6 µM), actives largely listed as activators
Large screens that a line does not name were inactive; ! = not active in a repeat. The call rests on the fitted dose curve; in most records, active means well fitted curve in the direction sought with a large enough effect; inconclusive means small, poorly fitted or top-dose-only effect, or another doubt; inactive means no such curve, though single readings can be large; an effect the other way counts as inactive or inconclusive.

CCn1c2ccccc2c2cc(NC(=O)CNCC3CCCO3)ccc21 (configuration not stated)	GLP-1R inv ag 10µM
CCOC(=O)C1CCCCN1Cc1cccc(OCc2ccccc2)c1 (configuration not stated)	GLP-1R inv ag 10µM
CC1(C)CC(=O)C2=C(C1)N(CC1CCCO1)C(=O)C2(NC(=O)c1cccnc1)C(F)(F)F (configuration not stated)	none
CSc1cc(-c2ccncc2)nc(-c2ccc(Cl)cc2)c1	GLP-1R inv ag inconclusive
COCCOc1ccc(C(F)(F)F)cc1NC(=O)c1ccccc1	none
Cc1cccc(C)c1N(CC(=O)Nc1cc(Cl)ccc1Oc1ccccc1)S(C)(=O)=O	GLP-1R inv ag 4.47µM
OCCN1CCN(c2nc(-c3ccccc3)c3cc(Cl)ccc3n2)CC1	GLP-1R inv ag 3.5µM
NC(=O)N=Nc1c(O)[nH]c2ccc([N+](=O)[O-])cc12	none
Fc1ccc(NC(=S)NC2CCN(Cc3ccccc3)CC2)cc1	GLP-1R inv ag inconclusive
Nc1ncn(C2C[C@H](O)[C@@H](CO)O2)c(=O)n1 (some centres not stated)	none (no result: GLP-1R inv ag, HEK293 tox, PTHR1 agonist)
CN(CCC#N)c1ccc(/C=C(\C#N)c2ccccn2)cc1	GLP-1R inv ag inconclusive
Cc1ccccc1C(=O)N1CC/C(=N/OS(=O)(=O)O)c2ccc(Cl)cc21	none (no result: GLP-1R inv ag, HEK293 tox, PTHR1 agonist)
O=C1CCSC2(C(=O)N(Cc3ccccc3)c3ccccc32)N1c1ccccc1 (configuration not stated)	GLP-1R inv ag 11µM (no result: GLP-1R agonist)
CC(=O)c1ccc(NC(=O)c2cnn3ccccc23)cc1	GLP-1R inv ag 2.5µM
CCNc1nc(NC(N)=S)nc(NC(C)(C)C)n1	none
O=C(C[C@H]1CC[C@H](NC(=O)C2CCOCC2)[C@@H](CO)O1)NCc1ccncc1	none (no result: GLP-1R agonist)
CCSc1nc2ccccc2c(OCc2ccc(Cl)cc2)c1C(=O)OC	GLP-1R inv ag 22µM (no result: GLP-1R agonist)
O=C(O)c1ccc(Nc2ncc([N+](=O)[O-])cc2[N+](=O)[O-])cc1	none
CCOC(=O)c1nc2sc3c(c2c(=O)n1C(C)C(=O)OCC)CCCC3 (configuration not stated)	GLP-1R inv ag 1.26µM
CN(C)S(=O)(=O)c1cccc(NC(=O)c2ccc(COc3ccccc3)cc2)c1	GLP-1R inv ag 10µM
CCCn1c(C(C)Nc2nc(-c3ccc(C)cc3)cs2)nc2ccccc21 (configuration not stated)	GLP-1R inv ag 11µM, HEK293 tox inconclusive
COc1cc(/C=C/c2ccc3cccc(O)c3n2)cc(Br)c1OC	GLP-1R inv ag 4.5µM, HEK293 tox inconclusive, GLP-1R agonist inconclusive
O=C(NCCc1ccc(F)cc1)NC12CC3CC(CC(C3)C1)C2	GLP-1R inv ag inconclusive
Cc1cccc(NC(=O)NC(C)C(c2ccccc2)N2CCN(C)CC2)c1 (configuration not stated)	none
COc1cc(C(C[N+](=O)[O-])c2c(N)n(C)c(=O)n(C)c2=O)ccc1O (configuration not stated)	none
CCc1ccc(NC(=O)Cc2cn(C)c3ccccc23)cc1	GLP-1R inv ag 10µM, PTHR1 agonist inconclusive
CCc1ccccc1N1CSC2=C(C#N)C(c3cc(OC)c(OC)cc3OC)CC(=O)N2C1 (configuration not stated)	PTHR1 agonist 1.6µM
COc1ccccc1-c1oc2ccccc2c1C#CC(C)(C)O	GLP-1R inv ag 10µM
Cc1ccc(Cl)cc1N1CCN(C(=O)C2CCN(c3nnc(-n4cccc4)s3)CC2)CC1	GLP-1R inv ag 3.55µM
Cc1ccc(NC(=O)CSc2ccccc2)cc1S(=O)(=O)N1CCOCC1	none
COc1ccc(N2CCN(C(=O)NC34CC5CC(CC(C5)C3)C4)CC2)cc1	GLP-1R inv ag 7.9µM
CCOc1ccc(NC(=O)CCSc2nc3c(c(CC)c2C#N)C(=O)CC(C)(C)C3)cc1	GLP-1R inv ag inconclusive
CC1CCCC(C)N1C(=O)CSc1nnc(C2CCCCC2)o1 (configuration not stated)	GLP-1R inv ag 3.16µM
Cc1ccc(NC(=O)CSc2ccccc2)cc1S(=O)(=O)N1CCCCC1	GLP-1R inv ag 7.9µM
N#Cc1cnn2c(-c3ccc(Cl)cc3Cl)ccnc12	none
COc1ccccc1CNC(=O)CCn1c(=O)c2ccccc2n(CC(=O)Nc2cc(Cl)ccc2C)c1=O	none
Cc1ccc(NC(=S)N2CCC(c3ccc(C)cc3)C2)cc1 (configuration not stated)	GLP-1R inv ag inconclusive
Cc1ccc(C(=O)N/C(=C\c2ccc(-c3cc(Cl)ccc3Cl)o2)C(=O)NCc2cccnc2)cc1	GLP-1R inv ag inconclusive
O=C(Nc1ccccc1)N(Cc1ccc(Cl)cc1)CC(O)C(F)(F)F (configuration not stated)	GLP-1R inv ag 10µM
COc1ccc(C(=O)NCCc2c[nH]c3ccccc23)cc1[N+](=O)[O-]	none
C=CC[C@@H](CC(=O)N(CCO)Cc1ccccc1)C(=O)N[C@@H](COC(=O)[C@@H](CC=C)CC(=O)OC(C)(C)C)Cc1c[nH]c2ccccc12	GLP-1R inv ag 10µM, HEK293 tox inconclusive
O=C(Nc1ccc(F)cc1)c1ccc(S(=O)(=O)N2CCCC2)cc1	none
O=[N+]([O-])c1cccc(CON=Cc2cc(Cl)ccc2O)c1	GLP-1R inv ag inconclusive
O=C(Nc1cc(C(F)(F)F)ccc1Cl)C(Sc1ccccn1)c1ccccc1 (configuration not stated)	GLP-1R inv ag 8.91µM
CC1=NN(C(=O)CSCc2ccccc2)C(O)(c2ccc(Cl)cc2)C1 (configuration not stated)	GLP-1R inv ag inconclusive
COc1cc(O)ccc1-c1nc2cc(C)ccn2c1Nc1ccccc1C	GLP-1R inv ag 10µM (no result: GLP-1R agonist)
CNC(=S)N/N=C/c1cc(Br)cc(Br)c1O	GLP-1R inv ag inconclusive
COc1cc(NC(=O)c2ccccc2)c(OC)cc1NC(=O)CN1CCCCC1	GLP-1R inv ag 5µM, GLP-1R agonist inconclusive
O=[N+]([O-])c1ccc(C=NN2CCCCCC2)cc1	GLP-1R inv ag 11µM
Cc1cc(C)c(NC(=S)N(CCN2CCCCC2)Cc2ccco2)c(C)c1	GLP-1R inv ag inconclusive, HEK293 tox inconclusive
Cc1ccc(C2c3[nH]c4ccccc4c3CCN2C(=O)c2ccccc2Br)cc1 (configuration not stated)	GLP-1R inv ag inconclusive (no result: GLP-1R agonist)
CCC(=O)N1CCN(c2ccccc2NC(=O)COc2ccc(C(C)C)cc2)CC1	GLP-1R inv ag 10µM
Cc1ccccc1C(=O)N1CCC(C(=O)Nc2nc3ccc(F)cc3s2)CC1	GLP-1R inv ag 10µM
O=C(NC12CC3CC(CC(C3)C1)C2)N1CCN(c2nc(-c3ccccc3)cs2)CC1	GLP-1R inv ag 3.2µM

Screens as filed in PubChem BioAssay.
